# Abeta rescue: compounds reversing amyloid beta toxicity in yeast; yeast expressing A-beta42, growth rescue, OD600, 48 h; response scale: 0% DMSO, 100% iron-clioquinol control; Potency, µM (highest dose often 46.1 µM), most hits filed as activators; 410,000 compounds, 0.063% hits; AID 1347071; also: nearly all actives have a fitted effect of over 55% in size
#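 Yeast growth medium received pinned compounds, then yeast cells expressing toxic A-beta were added; plates incubated at 30 C for 48 hr. Growth read as absorbance at 600 nm, normalized to DMSO and equimolar FeCl3 plus clioquinol controls.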
# Mito fusion yeast: inhibitors of mitochondrial division or activators of mitochondrial fusion; S. cerevisiae fusion-defective mutant growth rescue, CellTiterGlo 48 h; Potency, µM (titrated, usually from 46.1 µM), inactives show top-dose growth rescue (activation), most hits filed as activators; 320,000 compounds, 0.23% hits; AID 485298; also: % of control where 0% means no effect; nearly all actives have a fitted effect of over 45% in size
#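 S. cerevisiae fusion-defective temperature-sensitive mutants (e.g. fzo1-1, mgm1-5) grown 48 h at 37C in YPEG (ethanol/glycerol non-fermentable) medium with 23 nl compound per well; growth rescue read as CellTiterGlo luminescence.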
# TDP43 rescue: rescues yeast growth from TDP-43 toxicity; 410,000 compounds, 1.8% hits; TDP-43 expressing yeast growth rescue, BacTiter-Glo, 24 h; AID 652104; Potency, µM (top dose mostly 46.1 µM), inactives show top-dose growth rescue (activation), most hits filed as activators; also: % of control where 0% means no effect; nearly all actives have a fitted effect of over 50% in size
#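 Galactose-induced TDP-43 yeast, OD600=0.02, compound pinned; 24 hr, 30 deg C; BacTiter-Glo luminescence for growth. Inhibitors of TDP-43 toxicity read as activators.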
# ERG-DNA inh: blocks human ERG Ets domain binding to DNA | Potency, µM (series often up to 76.9 µM), inactives show top-dose FP activity, negative = inhibition, hits mostly inhibitors | fluorescence polarization, His-ERG Ets domain / labelled DNA | 370,000 compounds, 0.028% hits | P11308; active = well fitted inhibition curve with a large enough effect in the polarisation, with a control signal flat; inconclusive = small, poorly fitted or top-dose-only effect, or effect the other way, or a change in a side signal; inactive = no such curve, though single readings can be large or run the other way; the % refers to the polarisation;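 also: polarization taken with two DNA probes labelled with fluorescein and Texas red; % of control where 0% means no effect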
# Target sequence (P11308 whole entry, looked up, the tested form may be a part): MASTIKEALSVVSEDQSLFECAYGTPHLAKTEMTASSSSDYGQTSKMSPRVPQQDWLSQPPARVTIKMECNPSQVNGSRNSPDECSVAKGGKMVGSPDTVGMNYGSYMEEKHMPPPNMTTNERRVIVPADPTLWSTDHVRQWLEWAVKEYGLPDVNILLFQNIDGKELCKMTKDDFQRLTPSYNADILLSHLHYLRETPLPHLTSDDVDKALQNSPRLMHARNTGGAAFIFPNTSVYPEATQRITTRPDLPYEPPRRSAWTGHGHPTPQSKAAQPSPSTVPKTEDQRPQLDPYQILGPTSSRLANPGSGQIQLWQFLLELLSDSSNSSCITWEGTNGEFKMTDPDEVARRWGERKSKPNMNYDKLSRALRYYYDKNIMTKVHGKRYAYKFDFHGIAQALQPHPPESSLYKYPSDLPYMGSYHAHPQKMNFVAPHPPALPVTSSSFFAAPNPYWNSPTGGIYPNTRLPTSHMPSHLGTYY
#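 His-tagged ERG Ets domain (1 uM in the protein solution; 300mM KCl, 50mM Tris-HCl, 1mM EDTA, 1mM DTT, pH 7.5) received compound, then a probe mix of 5 nM fluorescein-DNA and 100nM Texas-615-DNA. Fluorescence polarization was read for both dyes.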
# aSyn rescue: alpha-synuclein toxicity inhibition in yeast; 370,000 compounds, 0.14% hits; AID 652106; Potency, µM (doses to about 46.1 µM), for inactives: top-dose growth rescue (activation), actives largely listed as activators; Yeast expressing alpha-synuclein, growth rescue, BacTiter-Glo, 24 h; also: % of control where 0% means no effect; nearly all actives have a fitted effect of over 65% in size
#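 Rescue of yeast growth: cells expressing toxic alpha-synuclein, induced in galactose at OD600 0.02, incubated with compound 24 h at 30 C. ATP luminescence quantified growth; inhibitors of toxicity appear as activators.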
# FUS suppressor: FUS proteinopathy suppression in yeast; S. cerevisiae FUS-expressing, growth rescue, OD600, 24 h; Potency, µM (highest dose often 76.6 µM), most hits filed as activators; 390,000 compounds, 0.24% hits; AID 1347120;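 also: plate controls were DMSO vehicle for no effect and reference control for full effect; nearly all actives have a fitted effect of over 55% in size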
#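 Galactose (2%) drives FUS expression in yeast precultured in raffinose; seeding density OD 0.005. Test compounds incubated 24hr at 30C and 99% humidity before absorbance at 600 nm was measured.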
# Starred values were filed as active, the others as inactive; i = inactive; u = inconclusive; x = no result given; [ ] = remark or other dose. Compounds with a hit are over-represented: about 2.2% of the library has one in this group of screens. Unless noted, calls follow the shape of the dose curve; as a rule, active = well fitted curve in the direction sought with a large enough effect; inconclusive = small, poorly fitted or top-dose-only effect, or another doubt; inactive = no such curve, though single readings can be large; an effect the other way counts as inactive or inconclusive. Potency is read from the fitted curve at half-maximal effect.
SMILES,Abeta rescue,Mito fusion yeast,TDP43 rescue,ERG-DNA inh,aSyn rescue,FUS suppressor
Cc1oc2ncn(CC(C)C)c(=O)c2c1C(=O)NCCCN(C)Cc1ccccc1,i,x,16%,3%,x,i
Clc1ccc(CNc2ncnc3onc(-c4ccc(Cl)cc4)c23)cc1,i,x,13µM*,4%,x,u
CC(=O)Nc1ccc(NC(=O)C2Cc3c(-c4ccc5c(c4)OCO5)ccnc3O2)cc1 (configuration not stated),i,x,7%,x,-6%,i
CC1(C)CC2(CCO1)N1CC3(C)CN2CC(C)(C1)C3=O (configuration not stated),i,x,3.2µM*,3%,0%,x
O=[N+]([O-])c1cc(C(F)(F)F)ccc1NCC1CCCO1 (configuration not stated),i,-2%,14µM*,-1%,5%,i
CC[n+]1c(/C=C/C=C/N(C(C)=O)c2ccccc2)sc2ccccc21,i,2%,-22%,14%,-5%,18µM*
O=C(N/N=C\c1c(O)ccc2ccccc12)c1cncc(Br)c1,u,-2%,19%,5%,20µM*,i
O=C(c1ccccc1)c1ccccn1,i,1%,-1%[0.397 µM],1%,3%,i
Brc1ccc(Oc2nnnn2-c2ccccc2)cc1,i,0%,16µM*,-10%,-1%,i
CC(=O)Nc1ccc(C(=O)OCc2ccccc2Cl)cc1,i,16%,20µM*,2%,-25%,i
CCOc1ccc(OCc2ccc(C(=O)N(CC)CC)cc2)cc1,i,u,13µM*,-13%,-11%,i
CC1=Cc2ccccc2C(C#N)N1C(=O)c1ccccc1 (configuration not stated),u,13µM*,-29%[0.397 µM],4%,u,i
CC(=O)c1cccc(OCC(=O)Nc2ccccc2N2CCOCC2)c1,i,9%,22µM*,5%,0%,i
Cc1cc2c(s1)c1cnn(Cc3cc(F)c(F)cc3F)c(=O)c1n2C,x,x,x,x,x,i
CCCCOc1ccc(CNC(=O)Cn2ncn3c(cc4cc(F)ccc43)c2=O)cc1,i,x,u,u,x,i
CCCCN(C)C(=O)CNc1nnnn1-c1ccccc1,x,x,x,x,x,i
COc1ccc(-c2noc(CN(C)S(=O)(=O)c3ccccc3)n2)cc1OC,i,x,22%,0%,4%,i
COc1ccc(NC(=O)C2Cc3c(-c4ccc5c(c4)OCO5)ccnc3O2)cc1 (configuration not stated),i,x,25µM*,x,15%,i
C=CCn1cnc2c(nnn2-c2ccc(Cl)cc2)c1=O,i,0%,u,3%,12%,i
Cc1ccc(-c2nc3cc(C)c(Br)c(C)n3c2CC2CCCCC2)cc1,i,x,16%,x,-10%,i
CC(C)Cn1c(=O)cc(N2CCN(c3cccc(C(F)(F)F)c3)CC2)[nH]c1=O,x,x,x,x,x,i
CNS(=O)(=O)c1cnccc1N1CCN(c2cccc(Cl)c2)CC1,i,17%,-13%,-4%,2%,i
O=CNc1cc(-c2ccoc2)cn2c(-c3ccc(F)cc3)cnc12,i,x,u,x,-3%,i
Cc1ccc(-c2nonc2NC(=O)c2ccco2)cc1C,i,x,20µM*,3%,x,i
COc1ccc(CN2C(=O)c3ccccc3C2c2nnnn2Cc2ccccc2)cc1 (configuration not stated),i,x,u,x,6%,i
SMILES,Abeta rescue,Mito fusion yeast,TDP43 rescue,ERG-DNA inh,aSyn rescue,FUS suppressor
O=C(OC12CCCN(C1)/C(=C/c1cccnc1)C2)c1ccco1 (configuration not stated),x,x,x,x,x,i
Cc1nc2cc(C(=O)NCCC3=CCCCC3)ccc2n1-c1ccc(Br)cc1,i,x,u,-10%,x,25µM*
C=CCNC(=S)NN=C1CCCCCCC1,8.9µM*,-5%,-3%,15%,-8%,i
Clc1ccc(-c2noc3ncnc(NC4CCCCC4)c23)cc1,i,x,35µM*,1%,x,i
Cc1ccc(Sc2c(C)nn(C(=O)c3ccc(Br)cc3)c2C)cc1,i,x,u,0%,x,i
COc1ccc(S(=O)(=O)NCCS(=O)(=O)N2CCN(c3ccccc3F)CC2)cc1,i,x,27%,-1%,x,i
O=C(N/N=C/c1ccccc1)NC1CCCCC1,i,2%,21%,x,3%,x
CN(Cc1nc(-c2ccc(Cl)cc2)no1)S(=O)(=O)c1ccccc1,i,x,35µM*,-2%,x,i
c1ccc(CCNc2ncnc3scc(C4COc5ccccc5O4)c23)cc1 (configuration not stated),i,29%,u,1%,2%,i
Cc1ccccc1N1C(=O)CC(N2CCC(C(N)=O)CC2)C1=O (configuration not stated),i,-14%,16µM*,x,-89%,i
O=C1c2nccnc2C(=O)N1Cc1ccccc1,i,x,-10%,5%,13µM*,x
COc1ccc(NS(=O)(=O)c2cccc3ccccc23)cc1,i,x,11µM*,8%,u,i
COc1ccc(-c2cc(C)no2)cc1S(=O)(=O)Nc1c(C)cc(C)cc1C,i,x,u,-8%,x,u
O=C(Nc1nc(-c2ccccn2)cs1)C1COc2ccccc2O1 (configuration not stated),i,u,u,-3%,u,i
Fc1cccc(-c2oncc2-c2nnnn2-c2ccc(Cl)cc2)c1,i,1%,11µM*,2%,14%,i
O=C(c1ccccc1Br)N1CCc2c([nH]c3ccccc23)C1,i,21%,18µM*,-3%,u,i
O=C(C1COc2ccccc2O1)N1CCN(Cc2ccc(Br)cc2F)CC1 (configuration not stated),u,11µM*,-3%,7%,14%,i
COc1ccc(-c2cn3cccnc3n2)cc1NC(=O)c1c(F)cccc1F,i,x,13%,3%,x,i
Cc1ccc(C)n1NC(=O)c1ccc(O)cc1,i,1%,-15%,x,6%,i
N/C(=N\OC(=O)CC1CCCCC1)c1ccccn1,i,-2%,16µM*,x,4%,i

# Bioassay records deposited in PubChem by National Center for Advancing Translational Sciences (NCATS).
